Experimental data from PubChem BioAssay.
Active and inactive are the calls of the source. Unless noted, the rule behind the calls is not given here.

Legend:
[1] = anti-His antibody binders, primary screen, artefact control for SMM control protein annotation, biochemical, small-molecule microarray, 635 nm fluorescence (AID 1128); conditions: anti-His Alexa647 antibody binding, higher = more signal;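 note: score merges feature fluorescence with signal-to-noise for each printed compound spot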
[2] = test system: Human papillomavirus type 1a E7 protein (residues 1-88); assay: HPV1a E7 small-molecule binders, primary screen, biochemical, small-molecule microarray, residues 1-88, 635 nm (AID 1129); conditions: small-molecule microarray binding, fluorescence 635 nm; higher = more signal
[3] = target: Focal adhesion kinase 1 (Homo sapiens) (UniProt Q05397); assay: small-molecule microarray binders of FAK, primary screen, biochemical, 635/667 nm fluorescence, BSA, DTT (AID 1130); conditions: PTK2 binding, 635 nm fluorescence, higher = more signal;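 note: composite of spot emission at 667 nm and signal to noise over triplicate slides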
Sequence of Focal adhesion kinase 1 (Homo sapiens) (Q05397 whole entry, looked up): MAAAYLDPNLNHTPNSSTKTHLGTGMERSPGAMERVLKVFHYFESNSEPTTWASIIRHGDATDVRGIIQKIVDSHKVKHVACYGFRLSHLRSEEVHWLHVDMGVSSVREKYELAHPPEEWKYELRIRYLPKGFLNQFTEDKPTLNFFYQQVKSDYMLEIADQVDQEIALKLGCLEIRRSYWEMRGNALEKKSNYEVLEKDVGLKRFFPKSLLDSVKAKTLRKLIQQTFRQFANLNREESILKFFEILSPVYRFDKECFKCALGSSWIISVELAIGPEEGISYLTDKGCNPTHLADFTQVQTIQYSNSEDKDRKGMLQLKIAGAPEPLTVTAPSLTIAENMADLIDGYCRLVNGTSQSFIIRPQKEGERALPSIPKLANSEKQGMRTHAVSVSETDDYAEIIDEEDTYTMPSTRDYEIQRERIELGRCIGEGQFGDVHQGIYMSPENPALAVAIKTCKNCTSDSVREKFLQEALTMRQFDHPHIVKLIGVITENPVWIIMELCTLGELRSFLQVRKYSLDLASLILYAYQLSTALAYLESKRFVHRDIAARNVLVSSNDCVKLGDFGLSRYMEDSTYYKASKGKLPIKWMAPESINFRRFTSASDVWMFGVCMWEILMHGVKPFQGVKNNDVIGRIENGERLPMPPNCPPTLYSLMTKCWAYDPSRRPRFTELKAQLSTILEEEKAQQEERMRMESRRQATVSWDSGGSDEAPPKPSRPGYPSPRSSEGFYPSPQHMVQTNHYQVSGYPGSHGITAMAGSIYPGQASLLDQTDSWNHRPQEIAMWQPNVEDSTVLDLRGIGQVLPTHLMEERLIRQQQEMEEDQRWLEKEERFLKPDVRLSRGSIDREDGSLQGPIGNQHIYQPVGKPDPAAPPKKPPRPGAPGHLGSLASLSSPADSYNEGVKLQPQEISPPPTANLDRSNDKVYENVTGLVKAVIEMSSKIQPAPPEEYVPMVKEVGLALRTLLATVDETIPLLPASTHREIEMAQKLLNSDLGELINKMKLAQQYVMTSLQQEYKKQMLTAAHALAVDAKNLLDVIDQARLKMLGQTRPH

[4] = test system: Fibrinogen (Alexa647-labelled); assay: fibrinogen binders on compound microarrays, profiling panel, artefact control for SMM control-protein annotation, biochemical, small-molecule microarray, 635/667 nm fluorescence (AID 1131); conditions: fibrinogen-A647 binding fluorescence, higher = more signal;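 note: z-score merges 667 nm fluorescence with per-spot signal-to-noise over triplicate slides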
[5] = target: Follistatin (Homo sapiens) (UniProt P19883); assay: follistatin binders on small-molecule microarrays, primary screen, biochemical, small-molecule microarray, 635/667 nm fluorescence (AID 1132); conditions: FST binding, 635 nm fluorescence, higher = more signal
Sequence of Follistatin (Homo sapiens) (P19883 whole entry, looked up): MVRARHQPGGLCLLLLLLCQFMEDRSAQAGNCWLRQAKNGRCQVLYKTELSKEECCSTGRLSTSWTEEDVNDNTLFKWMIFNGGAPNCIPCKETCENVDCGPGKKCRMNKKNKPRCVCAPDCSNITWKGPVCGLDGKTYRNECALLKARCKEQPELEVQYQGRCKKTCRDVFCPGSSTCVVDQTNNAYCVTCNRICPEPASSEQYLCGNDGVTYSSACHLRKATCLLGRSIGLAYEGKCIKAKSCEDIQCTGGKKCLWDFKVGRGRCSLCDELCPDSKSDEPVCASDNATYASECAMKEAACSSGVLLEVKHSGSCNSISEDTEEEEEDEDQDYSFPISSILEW

[6] = target: Fibroblast growth factor 2 (Homo sapiens) (UniProt P09038); assay: FGF2 binders on small-molecule microarrays, primary screen, biochemical, small-molecule microarray, 635/667 nm fluorescence (AID 1133); conditions: small-molecule microarray binding, FGF2, fluorescence 635/667; higher = more signal
Sequence of Fibroblast growth factor 2 (Homo sapiens) (P09038 whole entry, looked up): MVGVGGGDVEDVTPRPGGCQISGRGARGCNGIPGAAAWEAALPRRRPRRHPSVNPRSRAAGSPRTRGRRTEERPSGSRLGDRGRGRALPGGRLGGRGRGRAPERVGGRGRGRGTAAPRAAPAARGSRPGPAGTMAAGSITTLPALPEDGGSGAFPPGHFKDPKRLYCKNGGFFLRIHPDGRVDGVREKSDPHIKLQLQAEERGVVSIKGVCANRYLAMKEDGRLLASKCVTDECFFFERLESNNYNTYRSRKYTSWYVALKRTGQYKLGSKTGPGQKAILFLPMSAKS

[7] = mitochondrial membrane potential change in A549 cells, profiling panel, cell-based, JC-1 fluorescence, basal, 24 h, 100 nL (AID 1138); conditions: higher = more signal;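 note: A549 lung adenocarcinoma cells under basal conditions with no added stimulus; test concentration not given here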
Lefty1 = Lefty1 binders on small-molecule microarrays, primary screen, biochemical, small-molecule microarray, 635/667 nm fluorescence (AID 1139); conditions: small-molecule microarray binding, fluorescence 635/667; higher = more signal
[8] = test system: wheat germ agglutinin (Triticum aestivum), Alexa647-labelled; assay: wheat germ agglutinin binders on compound microarrays, profiling panel, artefact control for SMM control-protein annotation, biochemical, small-molecule microarray, 635/667 nm fluorescence (AID 1140); conditions: WGA-A647 binding, 635 nm fluorescence, higher = more signal;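 note: score merges 667 nm feature emission with signal to noise over triplicate slides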
[9] = target: Luciferin 4-monooxygenase (Photinus pyralis) (UniProt P08659); assay: firefly luciferase enzyme inhibitors, primary screen, biochemical, luminescence, purified enzyme, 2006 set (AID 1141); conditions: SteadyGlo luminescence, 30 min, higher = more signal, called active from +8 up or from −8 down;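 note: cell-free assay with purified firefly luciferase at 100 ng per well in PBS; test concentration not given here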
Sequence of Luciferin 4-monooxygenase (Photinus pyralis) (P08659 whole entry, looked up): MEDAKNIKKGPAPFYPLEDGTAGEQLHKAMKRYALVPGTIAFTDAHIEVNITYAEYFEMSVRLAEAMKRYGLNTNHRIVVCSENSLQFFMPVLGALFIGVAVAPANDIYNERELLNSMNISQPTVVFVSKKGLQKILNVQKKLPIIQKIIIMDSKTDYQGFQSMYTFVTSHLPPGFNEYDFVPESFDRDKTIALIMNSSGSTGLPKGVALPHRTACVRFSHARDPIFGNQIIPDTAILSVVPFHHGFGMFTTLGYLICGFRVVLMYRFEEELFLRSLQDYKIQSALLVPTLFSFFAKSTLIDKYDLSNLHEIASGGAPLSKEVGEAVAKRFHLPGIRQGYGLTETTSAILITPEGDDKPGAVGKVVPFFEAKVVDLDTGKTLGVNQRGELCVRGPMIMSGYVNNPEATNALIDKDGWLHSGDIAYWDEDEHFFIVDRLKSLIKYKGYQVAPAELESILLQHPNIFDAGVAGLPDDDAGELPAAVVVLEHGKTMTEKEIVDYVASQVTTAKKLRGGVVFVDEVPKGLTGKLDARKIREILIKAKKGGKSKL

[10] = test system: Wnt5a (protein binding on small-molecule microarray); assay: Wnt5a binders on small-molecule microarray, primary screen, biophysical, 635/667 nm fluorescence (AID 1142); conditions: 635 nm fluorescence, higher = more signal;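 note: fluorescence read at 667 nm with signal to noise per printed feature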
[11] = cell viability in Huh7 cells, primary screen, cytotoxicity control for HCV replication inhibitor project, CellTiter-Glo luminescence, basal, 48 h (AID 1143); conditions: Huh7 HCV replicon, higher = more signal, called active from +8 up or from −8 down;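 note: Huh7 hepatoma cells carrying a hepatitis C replication reporter with no stimulus; test concentration not given here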
[12] = P. aeruginosa biofilm formation inhibitors, primary screen, PAO1 strain, BacTiter-Glo luminescence, LB-PBS (AID 1144); conditions: 12 h, higher = more signal
[13] = CREB reporter modulators without forskolin, primary screen, cell-based, PC12, CRE-LacZ reporter, unstimulated (AID 1145); conditions: no forskolin, luminescence, 4.5 h, higher = more signal, called active from +8 up or from −8 down
[14] = CREB reporter modulators under forskolin, primary screen, cell-based, PC12, CRE-LacZ reporter, forskolin-stimulated (AID 1146); conditions: luminescence, 4.5 h, higher = more signal, called active from +8 up or from −8 down;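 note: PC12 cells with 6xCRE LacZ reporter stimulated by forskolin 10 µM; beta-galactosidase reporter signal reflecting CREB driven transcription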
[15] = target: Streptavidin (Streptomyces avidinii) (UniProt P22629); assay: streptavidin binders on small-molecule microarray, primary screen, artefact control for SMM compound annotation, biophysical, 635/667 nm fluorescence (AID 1147); conditions: streptavidin binding, higher = more signal;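 note: signal reflects streptavidin binding to arrayed compounds as a control protein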
Sequence of Streptavidin (Streptomyces avidinii) (P22629 whole entry, looked up): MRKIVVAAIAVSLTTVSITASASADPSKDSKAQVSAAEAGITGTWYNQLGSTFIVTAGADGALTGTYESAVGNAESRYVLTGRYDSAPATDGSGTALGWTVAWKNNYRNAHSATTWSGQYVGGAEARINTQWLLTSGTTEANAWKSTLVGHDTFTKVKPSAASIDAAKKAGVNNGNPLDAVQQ

[16] = small-molecule binders of probe aInhba, primary screen, biochemical, small-molecule microarray, 635/667 nm fluorescence (AID 1148); conditions: higher = more signal;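 note: score merges 667nm spot fluorescence with signal-to-noise for antibody binding to printed compounds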
Torsin-1A (Homo sapiens) [17] = target: Torsin-1A (Homo sapiens) (UniProt O14656); assay: torsin A binders from cell lysate, primary screen, small-molecule microarray, wild-type, 635/667 nm (AID 1149); conditions: COS7 hTOR1A-WT lysate, 635 nm fluorescence, higher = more signal
Sequence of Torsin-1A (Homo sapiens) (O14656 whole entry, looked up): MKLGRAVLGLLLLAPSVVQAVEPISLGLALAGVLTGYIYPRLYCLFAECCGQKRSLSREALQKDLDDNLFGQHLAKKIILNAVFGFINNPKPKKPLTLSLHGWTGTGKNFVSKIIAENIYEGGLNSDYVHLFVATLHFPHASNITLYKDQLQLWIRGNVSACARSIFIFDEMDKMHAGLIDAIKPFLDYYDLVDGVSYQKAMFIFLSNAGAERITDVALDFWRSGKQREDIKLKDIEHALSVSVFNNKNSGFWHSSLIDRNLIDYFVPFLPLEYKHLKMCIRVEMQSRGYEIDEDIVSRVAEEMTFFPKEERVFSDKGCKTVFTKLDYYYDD

Torsin-1A (Homo sapiens) [18] = target: Torsin-1A (Homo sapiens) (UniProt O14656); assay: small-molecule binders of mutant TOR1A in lysate, primary screen, cell lysate, small-molecule microarray, COS7 lysate, 635/667 nm fluorescence (AID 1150); conditions: COS7 hTOR1A mutant lysate, 635 nm fluorescence, higher = more signal;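 note: score pools 667 nm emission and signal to noise measuring lysate protein binding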
[19] = test system: Sonic hedgehog protein (Shh); assay: small-molecule binders of Shh protein, primary screen, biochemical, small-molecule microarray, 635/667 nm fluorescence (AID 1151); conditions: small-molecule microarray binding, 635 nm fluorescence; higher = more signal;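 note: Shh protein binding to compounds spotted on small-molecule microarray slides; score combines spot fluorescence intensity with signal-to-noise across triplicate slides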

Row | SMILES | composite z-score [1] | composite z-score [2] | composite z-score [3] | composite z-score [4] | composite z-score [5] | composite z-score [6] | z-score [7] | composite z-score (Lefty1) | composite z-score [8] | z-score [9] | composite z-score [10] | z-score [11] | z-score [12] | z-score [13] | z-score [14] | composite z-score [15] | composite z-score [16] | composite z-score (Torsin-1A (Homo sapiens) [17]) | composite z-score (Torsin-1A (Homo sapiens) [18]) | composite z-score [19]
1 | C=CCOC(=O)[C@H]1[C@@H]2C(=O)O[C@@H](c3ccccc3)[C@@H](c3ccccc3)N2[C@@H](c2ccc(OCCOC(=O)[C@@H]3C[C@@H]4C(=O)N5CCC[C@H]5C(=O)N4[C@@H]3c3ccc(O)cc3)cc2)[C@]12C(=O)Nc1ccc(I)cc12 | 0.796 | 0.246 | 0.0398 | 0.664 | 1.36 | 1.16 | -1.28 | 0.698 | 0.671 | -0.873 (inactive) | 0.269 | -0.648 (inactive) | -0.42 (inactive) | 0.423 (inactive) | 0.016 (inactive) | 0.107 | 0.177 | 0.655 | 0.504 | 1.72
2 | CCOC(=O)C[C@H]1[C@H](OC(=O)c2cc3ccccc3oc2=O)[C@@H](NC(=O)Cc2ccc(OC)cc2)c2cc(OCCCO)ccc2N1C(=O)c1ccc2ccccc2n1 | 1.37 | 0.649 | 0.199 | 0.122 | 0.93 | 0.956 | -0.013 | 0.838 | 0.0863 | 0.0113 (inactive) | 0.34 | 0.0642 (inactive) | 0.177 (inactive) | 11.5 (active) | -0.906 (inactive) | 0.14 | 0.0275 | 0.0518 | 0.161 | 0.479
3 | CC(CO)N1C(=O)[C@@H]2[C@H]3C(=O)OCC=C[C@H]3OC23C=CCN(CCN2CCOCC2)C(=O)[C@@H]13 (stereo not given in full) | 1.01 | -0.549 | -0.568 | -1.3 | 0.207 | -0.443 | 0.659 | 0.27 | 0.11 | -0.531 (inactive) | 0.0471 | -0.62 (inactive) | 1.3 (inactive) | 0.463 (inactive) | 0.0027 (inactive) | -0.418 | -0.314 | -0.829 | -0.475 | 1.65
4 | Cc1ccc(S[C@]2(C(=O)NCCCN(C)C)CC(=O)N(C3CCCCC3)[C@@H]2c2ccc(CO)cc2)cc1 | -0.693 | -0.612 | 0.116 | -1.43 | -0.24 | -0.852 | 1.28 | -0.562 | 0.165 | 0.437 (inactive) | -0.178 | -1.19 (inactive) | -0.903 (inactive) | 0.0279 (inactive) | 1.46 (inactive) | -0.677 | -0.0375 | -1.74 | -1.11 | -0.728
5 | O=C(NCCCCCNC(=O)/C(Cc1ccccc1)=N/O)OCc1ccccc1 | 0.0971 | 0.0944 | 0.433 | 0.106 | 0.27 | 0.003 | 0.552 | 0.289 | -0.0398 | 0.209 (inactive) | -0.211 | -1.82 (inactive) | -1.37 (inactive) | 3.77 (inactive) | -1.44 (inactive) | 0.153 | -0.245 | 0.847 | -0.013 | -0.103
6 | CN(C)CCCNC(=O)[C@@H]1c2ccccc2C(=O)N(Cc2ccccc2Cl)[C@H]1c1ccc(CO)cc1 | 1.3 | 0.51 | -0.0522 | 0.462 | -0.0713 | -0.0728 | 1.53 | -0.92 | 1.05 | -0.751 (inactive) | -0.12 | -1.77 (inactive) | 0.388 (inactive) | -0.206 (inactive) | -0.343 (inactive) | -0.34 | -0.182 | 1.59 | 0.798 | -0.12
7 | CCOC(=O)C[C@H]1[C@H](OC(=O)c2ccc(C(=O)c3ccccc3)cc2)[C@@H](NC(=O)Cc2ccc(OC)cc2)c2cc(OCCCO)ccc2N1C(=O)c1ccccc1 | 0.305 | 0.498 | 0.15 | 0.157 | -0.17 | 0.23 | 1.14 | 0.162 | -0.337 | 0.449 (inactive) | 0.328 | -0.117 (inactive) | -0.0806 (inactive) | 1.47 (inactive) | 0.926 (inactive) | 0.162 | -0.0762 | 0.0313 | 0.337 | 0.622
8 | COCCOC(=O)N1C(=O)[C@@]2(c3cc(C#CCCO)ccc31)[C@H](c1ccccc1OCCO)N1[C@H](c3ccccc3)[C@H](c3ccccc3)OC(=O)[C@H]1[C@@H]2C(=O)Nc1nc2ccccc2s1 | 2.09 | 1.2 | 0.771 | 0.733 | 1.07 | 0.957 | -2.27 | 0.932 | 1.24 | -0.499 (inactive) | 0.138 | -0.99 (inactive) | 0.564 (inactive) | -0.467 (inactive) | 0.428 (inactive) | 0.284 | 0.107 | 0.691 | 0.568 | 1.66
9 | COCCOC(=O)N1C(=O)[C@@]2(c3cc(C#CC4=CCCCC4)ccc31)[C@H](C(=O)N1CCCCCCC1)[C@H]1C(=O)O[C@H](c3ccccc3)[C@H](c3ccccc3)N1[C@@H]2c1ccc(O)cc1 | -0.014 | 1.13 | 0.701 | -0.0414 | 1.12 | 0.446 | 0.5 | 0.486 | 0.436 | -5.8 (inactive) | 0.278 | -4.39 (inactive) | -1.7 (inactive) | -0.815 (inactive) | 0.234 (inactive) | 0.0947 | 0.329 | 0.681 | 0.595 | 1.3
10 | C=CC[C@]1(C(=O)NCCN2CCOCC2)N=C(c2ccc(OCCCO)cc2)O[C@H]1c1ccccc1CN=[N+]=[N-] | 0.625 | 1.18 | -0.319 | 0.636 | 1.46 | 1.68 | 2.52 | 0.0118 | 1.03 | -1.37 (inactive) | 1.08 | -0.933 (inactive) | 0.81 (inactive) | 2.01 (inactive) | -0.784 (inactive) | -0.422 | -0.374 | 1.39 | 1.11 | 0.284
